Screening results deposited in PubChem BioAssay by several laboratories.
VLA-4 inh = inhibition in human VLA-4 binding assay, primary screen, VLA-4 allosteric modulator project, MLPCN library, flow cytometry, VLA-4 expressing cells; AID 2557, 2010; 330,000 compounds, 0.2% hits; inhibition, % (about 7 µM as worked out from the volumes in the protocol); Integrin alpha-4 (Homo sapiens), P13612; ligand binding flow cytometry; in the data active means inhibition above about 50%
Exocytosis inh = LAMP-1 surface exposure blockers, TALL-104 cells – cell-based, flow cytometry, MLPCN library, primary screen | TALL-104 LAMP-1 surface exposure; cells stimulated with thapsigargin and PMA | 360,000 compounds, 0.66% hits | inhibition, % at 10 µM;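 active means inhibition above about 55%, limit read from the data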
NR1D1 modulator = modulators of Rev-erb alpha DNA binding, primary screen, biochemical, FITC-DNA, fluorescence polarization, uHTS. Rev-erbα–FITC-DNA binding, 90 min. activity, % at 10 µM. 370,000 compounds, 0.79% hits. AID 1259318, 2017;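 active means activity above about 14%, limit read from the data; passing the limit was not always enough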;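 further: 0% = DMSO wells with 35 nM protein and 100% = DMSO wells with 750 nM protein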
ABCB6 inh 2 = ABCB6 transporter inhibitors, primary screen, K562-ABCB6 cells, flow cytometry, MLPCN library; ATP-binding cassette sub-family B member 6 (Homo sapiens), Q9NP58; K562-ABCB6 porphyrin accumulation, 1 h; hits give low values; fluorescence ratio to DMSO, % at 10 µM; 360,000 compounds, 0.19% hits;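 active means fluorescence ratio to DMSO below 75%, the collection mean minus 3 SD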;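 further: signal is porphyrin accumulated inside mitochondria; 100% equals median channel fluorescence of DMSO control wells; lower ratio means ABCB6 inhibition with less porphyrin fluorescence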
PG9 binder = binders of HIV-1 gp120 antibody PG9, primary screen, biochemical, TR-FRET; TR-FRET gp120-PG9 antibody binding; inhibition, % at 6.7 µM; 360,000 compounds, 0.43% hits; in the data active means inhibition above about 8.5%
PG9 binder conf = binders of anti-gp120 antibody PG9, confirmation, biochemical, TR-FRET | shares compounds with PG9 binder | TR-FRET PG9 antibody binding | inhibition, % at 6.7 µM | 1,500 compounds, 90% hits | AID 651571, 2012; in the data active means inhibition above about 9%
PGV04 Ab binding = binders of control antibody PGV04, counter-screen for PG9 antibody binder project, biochemical, TR-FRET, distinct HIV envelope site. shares compounds with PG9 binder. TR-FRET PGV04 antibody-gp120 binding. 1,500 compounds, 95% hits. inhibition, % at 6.7 µM; in the data active means inhibition above about 9.5%
PG9 binder DR = small-molecule binders of antibody PG9, dose response, biochemical, TR-FRET, HIV-1 gp120 antibody. 95 tested, under 10 active. shares compounds with PG9 binder. TR-FRET PG9 antibody-gp120 binding inhibition. IC50, µM; in the data active means IC50 below about 10 µM
PGV04 binding DR = binders of control antibody PGV04, dose response, counter-screen for PG9 antibody binder project, biochemical, TR-FRET, distinct HIV envelope site; AID 651937, 2012; shares compounds with PG9 binder; IC50, µM; 95 compounds, 20% hits; TR-FRET binding to control antibody PGV04
PG126 DR counter = binders of control antibody PG126, dose response, counter-screen for PG9 antibody binder project, biochemical, TR-FRET, distinct HIV envelope site | shares compounds with PG9 binder | TR-FRET binding to antibody PG126, counterscreen | IC50, µM | 95 compounds, 20% hits | AID 651939, 2012
* hit, by the source's call; i = inactive; / = no result given. Only some compounds are listed: those with a hit (about 2% of all), similar ones and a draw of the others. Unless noted, no stated cut-off is given here; in the data, active means IC50 below about 9 µM; inactive means the rest.

SMILES | VLA-4 inh | Exocytosis inh | NR1D1 modulator | ABCB6 inh 2 | PG9 binder | PG9 binder conf | PGV04 Ab binding | others
Cc1ccc(-n2nc3c(=S)[nH]nc(C)c3c2C)cc1 | 4.8 | -4.2 | 2.3 | 98.0 | 44.9* | 28.4* | 24.9* | PG9 binder DR=>67;PGV04 binding DR=i;PG126 DR counter=i
COC(=O)c1ccccc1NC(=O)c1cccc(NC(=O)CSCc2ccccc2)c1C | -13.4 | -3.0 | 15.0 | 96.0 | 32.6* | 27.8* | 42.6*
Cc1nn(CCc2nn[nH]n2)c2nc(-c3ccc(Br)cc3)cc(C(F)(F)F)c12 | 2.2 | 37.3 | 1.3 | 97.0 | 19.3* | 26.9* | 36.8*
COc1ccccc1N(C)S(=O)(=O)c1ccc(C(=O)Nc2ncc(C)s2)cc1 | 0.5 | -0.9 | 2.1 | 93.0 | 0.0 | / | /
O=C(CSc1nc2nc(-c3cccs3)cc(C(F)(F)F)c2c(=O)[nH]1)Nc1ccc(F)c(F)c1 | 3.3 | 2.1 | -7.0 | 111.0 | 16.8* | 20.0* | 27.7*
Nc1ncnc(N)c1N=Nc1ccccc1 | -13.9 | 10.5 | 12.8 | 97.0 | -8.7 | / | /
Cc1ccc(N2C(=O)c3cccc4c([N+](=O)[O-])ccc(c34)C2=O)c2cccnc12 | 17.9 | 13.3 | -1.1 | 149.0 | -0.8 | / | /
CCCCCN1CCCCC(NC(=O)c2cc(OC)c(OC)c(OC)c2)C1=O (stereo not drawn) | / | / | -2.9 | / | / | / | /
O=C(Nc1ccc(Br)c2ccccc12)c1ccc2ccccc2c1O | -1.4 | 3.2 | 4.8 | 95.0 | 35.5* | 30.7* | 36.5*
O=S1(=O)c2ccc(N3CCN(Cc4ccccc4F)CC3)cc2Oc2ccccc2CN1Cc1cn(Cc2cccc(F)c2)nn1 | / | / | 0.1 | / | / | / | /
O=C(NC[C@@H]1CCCO1)c1cccc2c1C(=O)c1ccc(N3CCOCC3)cc1S2(=O)=O | -7.0 | -20.4 | -2.1 | 95.0 | -0.5 | / | /
CCOc1ccc(NC(=O)CN(c2ccc(C)cc2)S(=O)(=O)c2c(C)nn(C)c2C)cc1 | 5.4 | -2.1 | 5.0 | 102.0 | -2.4 | / | /
CCCOc1ccc(C2C(C(=O)c3ccco3)=C(O)C(=O)N2CCCn2ccnc2)cc1 (stereo not drawn) | 19.5 | -0.8 | 2.0 | 100.0 | 18.6* | 24.4* | 28.3*
N/C(=N\c1nc2ccccc2o1)NC(=O)c1ccccc1NC(=O)c1ccccc1 | -18.4 | 2.2 | 18.2 | 81.0 | 10.9* | 11.1* | 18.9*
CCc1ccc(CCNC(=O)OCCCN2CCC3(CCC(c4ccccc4)CC3)C2=O)cc1 (stereo not drawn) | / | / | -0.2 | / | / | / | /
CN(C)CC(=O)N[C@@H]1C[C@@H]2O[C@@H](CO)CC[C@@H]2O[C@@H]1CCc1ccc(C#Cc2ccccc2)cc1 | / | / | -5.0 | / | / | / | /
COc1cc(OC)cc(C(=O)NC2CCSC2=O)c1 (stereo not drawn) | 14.7 | -1.2 | -1.6 | 92.0 | 15.5* | 3.6 | 38.8*
CC(=O)Nc1ccc(Br)c2ccccc12 | -8.1 | 0.0 | -1.0 | 100.0 | 11.2* | 22.2* | 23.1*
CSc1nc(Sc2ccccc2Cl)c2ccccc2n1 | -1.6 | -3.8 | 3.0 | 102.0 | 9.1* | 17.0* | 21.8*
C[C@]12Cc3ccccc3C1CC1=N[C@@H](c3ccc(C(F)(F)F)cc3)O[C@@]13C[C@@H]2C(=O)N3C1CCN(Cc2ccccc2)CC1 (stereo partly drawn) | / | / | -3.3 | / | 0.1 | / | /
CCOc1cccc(C2C(C(=O)c3ccc(C)o3)=C(O)C(=O)N2CCCn2ccnc2)c1 (stereo not drawn) | 0.5 | 13.4 | 0.0 | 83.0 | 9.1* | 15.2* | 18.8*
CCOC(=O)N1CCN(C(=O)C[C@H]2C[C@@]3(C(=O)OC)C(=C[C@H](C(C)(C)C)O[C@@H]3C)N(Cc3ccc4c(c3)OCO4)C2=O)CC1 | / | / | 3.0 | / | -2.5 | / | /
Cc1cccc(NC(=O)Cn2cc(C=O)c3ccccc32)c1 | 6.7 | -1.4 | 2.9 | 90.0 | -2.7 | / | /
COCCCN1C(=O)C(O)=C(C(=O)c2ccc(C)o2)C1c1cccc(Br)c1 (stereo not drawn) | -1.4 | 6.6 | 1.1 | 97.0 | 18.6* | 20.1* | 26.5*
Cc1nc(SCC(=O)Nc2cc(C(N)=O)cc(C(N)=O)c2)c2c(C)c(C)sc2n1 | 1.9 | 0.1 | 8.1 | 100.0 | 10.9* | 17.6* | 36.5*
SMILES | VLA-4 inh | Exocytosis inh | NR1D1 modulator | ABCB6 inh 2 | PG9 binder | PG9 binder conf | PGV04 Ab binding | others
O=C(NCC1COCCO1)C1CCN(S(=O)(=O)c2cccs2)CC1 (stereo not drawn) | / | / | -6.0 | / | / | / | /
Cc1ccc(-c2cc(-c3n[nH]c(=S)o3)c3ccccc3n2)cc1 | -28.8 | -2.8 | -2.2 | 95.0 | -0.4 | / | /
OC[C@H]1O[C@@H](Oc2ccc3cc(Br)ccc3c2)[C@H](O)[C@@H](O)[C@H]1O | 11.5 | 6.3 | -2.0 | 96.0 | 11.3* | 16.7* | 24.2*
C[C@H]1CCCN1c1cccc2c1S(=O)(=O)N1CC[C@H](C1)O2 | / | / | -2.0 | / | / | / | /
CCCCc1nc2sc3c(SCC(=O)NCc4ccco4)ncnc3c2c2c1CCC2 | -2.2 | -0.9 | 6.4 | 94.0 | 83.8* | 86.6* | 82.4* | PG9 binder DR=3.28*;PGV04 binding DR=1.55*;PG126 DR counter=1.72*
Cc1cc(C)cc(NC(=O)c2sc3nc4n(c(=O)c3c2C)CCC4)c1 | 5.5 | -6.0 | 0.5 | 92.0 | 0.3 | / | /
Cc1ccc(NC(=O)Cn2nnc(-c3ccccc3F)n2)cc1C | / | / | -0.7 | / | / | / | /
C[C@@H]1CN([C@H](C)CO)C(=O)CCCn2cc(nn2)CO[C@H]1CN(C)S(=O)(=O)c1cn(C)cn1 | / | / | -1.1 | / | -0.3 | / | /
Cc1ccc2nc(SCC(=O)NCC3CCCO3)c(C#N)cc2c1 (stereo not drawn) | 0.2 | 0.8 | -1.7 | 89.0 | 12.9* | 21.6* | 36.4*
C=CCN(CC#Cc1ccc(C)cc1)Cc1ccc(OC)cc1OC | / | / | 3.7 | / | / | / | /
Cc1ccc(C)c(NC(=O)CN(C)C(=O)c2cc3c(s2)CCCCC3)c1 | -11.7 | 15.7 | 2.5 | 96.0 | 10.8* | 16.3* | 21.9*
CC(=O)Nc1ccc(S(=O)(=O)Nc2nc3ccccc3nc2-n2ccc(=NC(=O)c3ccc(F)cc3)cc2)cc1 | 2.3 | -6.1 | 9.3 | 99.0 | 41.5* | 50.2* | 80.7*
